This note sets out measurements from PubChem BioAssay (NCI).

About 79,000 compounds went through this panel and 15% of them were active in at least one assay; those are over-represented in the sample as a whole. Values without a mark were called inactive. The source made the active and inactive calls. Rule as the data show it: active = growth inhibition above about 70%; inactive = the rest.

Test [1] is described as follows: NCI Yeast Anticancer Drug Screen. Data for the rad50 strain (AID 155).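 Also: 0% = growth of vehicle-only cultures of the same strain.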 Particulars: S. cerevisiae rad50 strain growth inhibition; at 50.0 µM; stronger effect = higher value. The method in brief: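 Cells are treated with compound, grown, and their growth is then scored against vehicle-only cultures of the same repair-deficient yeast strain.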
The nature of test [2]: NCI Yeast Anticancer Drug Screen. Data for the mec2-1 strain (AID 157). Particulars: S. cerevisiae mec2-1 strain, at 50.0 µM, stronger effect = higher value. The method in brief:
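Test agents were screened against the mec2-1 yeast strain, with defined DNA repair or cell cycle alteration. Growth was scored as inhibition against vehicle-only controls.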

A short description of test [3]: NCI Yeast Anticancer Drug Screen. Data for the sgs1 mgt1 strain (AID 161).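 Also: 0% = growth of cultures given vehicle only.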 Particulars: S. cerevisiae sgs1 mgt1 strain, at 50.0 µM, stronger effect = higher value. The method in brief:
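Inhibition of yeast growth, normalised to vehicle-treated controls, is reported for a strain bearing genetic alterations in DNA damage repair.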

Test [4] is described as follows: NCI Yeast Anticancer Drug Screen. Data for the cln2 rad14 strain (AID 165).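 Also: 0% = growth equal to vehicle treated cultures.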 Particulars: S. cerevisiae cln2 rad14 strain, at 50.0 µM, stronger effect = higher value. The method, boiled down: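 Growth of compound-exposed yeast (cln2 rad14 genotype) measured and expressed as inhibition relative to vehicle.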
Test [5] is described as follows: NCI Yeast Anticancer Drug Screen. Data for the bub3 strain (AID 167). Particulars: S. cerevisiae bub3 mutant strain, at 50.0 µM, stronger effect = higher value. The method, boiled down: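 Part of a panel of yeast mutants defective in DNA damage repair or cell cycle regulation. Each strain is grown with compound, and inhibition is calculated relative to solvent-treated cultures.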

Test [6] in a line: NCI Yeast Anticancer Drug Screen. Data for the mlh1 rad18 strain (AID 175). Particulars: S. cerevisiae mlh1 rad18 strain growth inhibition; at 50.0 µM; stronger effect = higher value. The method in brief:
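In this whole-cell yeast screen, a strain with altered DNA damage repair is challenged with compound, and its growth is measured against matched vehicle-treated controls.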

Consider `O=CC(Cc1ccccc1)C(=O)CCc1ccccc1.[Cu+2]` (stereo unspecified), for which the growth inhibition in test [1] is 40.1%; in test [2], 13.9%; in test [3], 4.95%; in test [4] it was -48.6%; in test [5], 0.4%; in test [6], 2.55%.
In the case of `O=C(OCC1OC(n2nc(SCc3ccccc3)c(=S)[nH]c2=O)C(OC(=O)c2ccccc2)C1OC(=O)c1ccccc1)c1ccccc1` (stereo unspecified), the growth inhibition was 1.05% in test [1]; 0.35% in test [2]; 14.2% in test [3]; -46.9% in test [4]; -5.7% in test [5]; 31.8% in test [6].
With `CC1OC(c2ccccc2)OC1C` (stereo unspecified), the growth inhibition in test [1] is 18.6%; in test [2], -4.65%; in test [3], -6.9%; in test [4], -29.9%; in test [5] it was -18.9%; in test [6], 11.8%.
Regarding `NC(CSc1nc2ccccn2c1[N+](=O)[O-])C(=O)O` (stereo unspecified), the growth inhibition in test [1] was -26.1%; in test [2], -40.8%; in test [3] it was -30.1%; in test [4], 5.25%; in test [5], 8.25%; in test [6] it was -18%.
For `CCOC(=O)CCc1cn2cc(Br)nc(OC)c2n1`, the growth inhibition in test [1] is -18.6%; in test [2], -38%; in test [3], 14.6%; in test [4], 19.9%; in test [5] it was 3.7%; in test [6], -13.6%.
Consider `CC(C)OC(=O)N1C(=O)C2C3CCC(O3)C2C1=O` (stereo unspecified), for which the growth inhibition in test [1] was 9.2%; in test [2], 8.25%; in test [3], 15.2%; in test [4], 10.4%; in test [5], 9.65%; in test [6], 16.1%.
As to `CCCCOCN(COCCCC)CC(C)(C)C`, the growth inhibition was 20.9% in test [1]; 14.7% in test [2]; -10.8% in test [3]; 14.7% in test [4]; 19.4% in test [5]; 19.3% in test [6].
`COC(=N)CC(=O)C(C)(C)C`: the growth inhibition is -6.4% in test [1]; -15.9% in test [2]; -13.7% in test [3]; -9.65% in test [4]; -6.25% in test [5]; -7.2% in test [6].
Take `CC1ON2CCCC2[C@H]1C(=O)N1C2CC3CCC2(CS1(=O)=O)C3(C)C` (stereo partly specified): the growth inhibition was -4.35% in test [1]; 2.9% in test [2]; -28.6% in test [3]; -0.35% in test [4]; 19.4% in test [5]; -36.7% in test [6].
As for `O=C(CC1(O)CCCCC1)Nc1ccccc1`, the growth inhibition in test [1] is 1.9%; in test [2], -8.45%; in test [3], -8.4%; in test [4] it was -54.6%; in test [5] it was 4.6%; in test [6], -13.1%.
With `Cc1ccc(C(C(=O)O)C(Cl)(Cl)Cl)cc1` (stereo unspecified), the growth inhibition in test [1] is 6.7%; in test [2], -11%; in test [3], -0.75%; in test [4] it was 0.7%; in test [5] it was -6.45%; in test [6] it was 4.65%.
In the case of `CC(=O)/C(C)=N/Nc1ccccc1`, the growth inhibition is 7.35% in test [1]; 8.6% in test [2]; -2.6% in test [3]; -11% in test [4]; -5.7% in test [5]; 11% in test [6].
For `O=C(O)c1ccc(C(=O)c2ccc(C(=O)c3ccc(C(=O)O)cc3)cc2)cc1`, the growth inhibition in test [1] is -9.1%; in test [2], -18.4%; in test [3], 3.65%; in test [4], -52%; in test [5], -13%; in test [6] it was -14.8%.
As for `N#CC1C(=O)NC(=S)NC1c1ccc2c(c1)CCC2` (stereo unspecified), the growth inhibition in test [1] is -12.9%; in test [2] it was -6.7%; in test [3], -22.9%; in test [4], -18.8%; in test [5] it was -7.15%; in test [6], 4.1%.
`O=C(/C=C/c1ccc(O)cc1)c1cc(O)cc(O)c1`: the growth inhibition in test [1] is 16.9%; in test [2] it was 5.05%; in test [3], 2%; in test [4], -8.95%; in test [5] it was -4.1%; in test [6], 13.8%.
`c1ccc(N=C(Nc2ccccc2)N2CCCC2)cc1`: the growth inhibition in test [1] was -33.2%; in test [2], -13.6%; in test [3] it was -28.1%; in test [4], 5.7%; in test [5], -19.8%; in test [6], -19.4%.
For the compound `N#CC(=S)N(C(=O)c1ccc(Cl)cc1)c1ccccc1Cl`, the growth inhibition in test [1] was -1.4%; in test [2], 28.6%; in test [3], 12.6%; in test [4] it was -18.9%; in test [5], 45.5%; in test [6], 24.9%.
For the compound `COC1c2ccccc2C=CN1c1ccc([N+](=O)[O-])cc1[N+](=O)[O-]` (stereo unspecified), the growth inhibition in test [1] is 61.8%; in test [2], 70.4% (active); in test [3] it was 69.2%; in test [4], 27.4%; in test [5], 59.1%; in test [6] it was 71.2% (active).
As for `COc1cc2c(cc1C(C)c1ccc(OCc3ccccc3)cc1)OCO2` (stereo unspecified), the growth inhibition in test [1] is -1.3%; in test [2], -1.1%; in test [3], -8.6%; in test [4] it was -13.1%; in test [5], 0%; in test [6], 9.65%.
For the compound `O=C1CCC(CC2CCCCC2)CC1`, the growth inhibition in test [1] was -6.7%; in test [2] it was -3.95%; in test [3], -2.8%; in test [4] it was -58.6%; in test [5], -17.7%; in test [6] it was -12.2%.
Turning to `C=C(c1ccc(OC)cc1)c1cc(C(C)(C)C)c(O)c(C(C)(C)C)c1`, the growth inhibition in test [1] is -4.45%; in test [2], -1.75%; in test [3], -17.9%; in test [4], 51.8%; in test [5], -4.65%; in test [6], 0.35%.
